Compound activity (PubChem BioAssay)
Only some compounds are listed: those with a hit (about 9.6% of all), similar ones and a draw of the others.
Insulin prom up – MIN6 insulin promoter up-regulation | MIN6 insulin promoter-GFP reporter, high-content imaging; stronger effect = higher value | hit rate 0.3% among 190,000 | z-score at 5 µM | AID 1625;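 active = z-score above 3 at 5 µM with at least 500 cells counted in the well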
Lmaj promast – Leishmania major promastigote growth inhibition | Leishmania major promastigotes, resazurin fluorescence viability | inhibition, % at 10 µM | hit rate 9% among 200,000 | AID 1063; in the data active = inhibition above about 50%;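 note: promastigotes grown with compound for 44 hours at 28 °C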
Autophagy mod – autophagy modulation, high-content screen; MEF GFP-LC3 puncta imaging; test concentration mostly 10 µM; calls only at 10 µM (by protocol); hit rate 0.98% among 190,000; AID 463193;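 active = percentage of spot-positive cells more than 3 SD above its plate mean, without a fluorescence outlier flag or 80% toxicity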;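 note: spot-positive cell cutoff set from DMSO-treated cells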
PTEN del growth – suppresses growth of cells with PTEN deletion; HCT116 PTEN-null viability, CellTiter-Glo, 60 h; stronger effect = lower value; hit rate 1.2% among 140,000; viability, % at 10 µM; AID 827;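 active = viability at or below a set limit, 4 SD under the median of all tested compounds, cut at about 3.7% in these data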;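 note: PTEN knockout HCT116 line with beta catenin targeted HCT116 as companion control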
INS promoter inh – TRM-6 insulin promoter activity inhibition. inhibition, % at 2 µM. hit rate 0.9% among 130,000. TRM-6 cells (human fetal islet line), insulin promoter-eGFP reporter, imaging; reporter expression induced with tamoxifen. AID 1273;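 active = inhibition above the mean plus 3 SD, with well images judged a real hit on visual review, cut at about 60% in these data, passing the limit was not always enough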
bCat KO growth – beta-catenin-lacking colon tumor cell growth suppression. hit rate 1.5% among 140,000. viability, % at 10 µM. HCT116 beta-catenin knockout viability, CellTiter-Glo, 60 h; stronger effect = lower value. AID 818;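 active = viability at or under a set limit, the compound median less 4 SD, cut at about 6% in these data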;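 note: 0% = Hyamine 1622 control at 20 µM and 100% = untreated cell control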
* = called active by the depositor.

Screening Cc1ccc(C)c2[nH]c(=O)c(CN(CCN3CCCC3)C(=O)Nc3cccc(Cl)c3)cc12 returned Lmaj promast 100*, Autophagy mod active, PTEN del growth 1.8*, INS promoter inh -3 and bCat KO growth 3.0*.
`COc1ccc(OC)c(NC(=O)C2CCCN2C(=O)OCc2ccccc2)c1` (stereo unspecified) gave Insulin prom up 0.61, Lmaj promast 0, Autophagy mod inactive, PTEN del growth 111 and bCat KO growth 93.
For O=C(CSc1nnc(-c2ccc(S(=O)(=O)N3CCCC3)cc2)o1)NCc1ccccc1 the results were Insulin prom up -0.05, Lmaj promast 99*, Autophagy mod inactive, PTEN del growth 85, INS promoter inh -12 and bCat KO growth 84.
CN(c1cccc(Cl)c1)S(=O)(=O)c1cccc(C(=O)NC2=NCCS2)c1 was read as Insulin prom up 3.5*, Lmaj promast 1, Autophagy mod inactive, PTEN del growth 44, INS promoter inh -21 and bCat KO growth 46.
For O=C(NCc1ccc2c(c1)OCO2)c1ccc(CS(=O)(=O)Cc2cccc(Cl)c2)o1 the results were Insulin prom up -0.82, Lmaj promast 79*, Autophagy mod inactive, PTEN del growth 91, INS promoter inh 29 and bCat KO growth 88.
Screening COc1ccccc1/C=C/C=N\N1CCN(Cc2ccccc2Cl)CC1 returned Lmaj promast 65*, Autophagy mod inactive, PTEN del growth 97, INS promoter inh 28 and bCat KO growth 93.
For O=C(Nc1nc(-c2ccc(Cl)s2)cs1)c1cccs1 the results were Insulin prom up 1.4, Lmaj promast 7, Autophagy mod inactive, PTEN del growth 47 and bCat KO growth 57.
CCOC(=O)c1sc(NC(=O)Nc2ccc(Cl)cc2)cc1C was read as Insulin prom up -1.6, Lmaj promast 89*, Autophagy mod inactive, PTEN del growth 5, INS promoter inh 22 and bCat KO growth 5.2*.
`COc1ccc(C)cc1NC(=O)c1ccc([N+](=O)[O-])cc1[N+](=O)[O-]` gave Insulin prom up -0.42, Lmaj promast 53* and Autophagy mod inactive.
Screening O=C1C(Cc2ccc(Br)cc2)SC(=Nc2ccccc2)N1c1ccccc1 (stereo unspecified) returned Insulin prom up -0.72, Lmaj promast 54*, Autophagy mod inactive, PTEN del growth 68, INS promoter inh 0 and bCat KO growth 73.
`COc1ccc(-c2nc3ccc(N4CCCC4)cc3c(=O)[nH]2)cc1OC` gave Insulin prom up -0.76, Lmaj promast 21, Autophagy mod inactive, PTEN del growth 89, INS promoter inh 35 and bCat KO growth 94.
`Cc1ccc2nc(-c3cccnc3)c(NC3CCCCC3)n2c1` gave Insulin prom up -0.38, Lmaj promast 88*, Autophagy mod inactive, PTEN del growth 94, INS promoter inh -3 and bCat KO growth 82.
Screening O=C(NCc1ccccc1)C12CN(Cc3ccccc3)CC1C(c1cccc([N+](=O)[O-])c1)=NO2 (stereo unspecified) returned Lmaj promast 18, Autophagy mod inactive, PTEN del growth 78, INS promoter inh -32 and bCat KO growth 74.
`COc1ccc(CN2C(=O)N(c3ccc(OC)cc3)C(=O)C2CC(=O)Nc2ccccc2)cc1` (stereo unspecified) gave Insulin prom up 0.53, Lmaj promast 3 and Autophagy mod inactive.
Screening Nc1nnc(Cc2ccc(Cl)cc2)s1 returned Lmaj promast -8, Autophagy mod inactive, PTEN del growth 100, INS promoter inh -200 and bCat KO growth 100.
For COc1cccc(C(=O)Oc2cc3c4c(c2)C(C)=CC(C)(C)N4C(=O)C3=O)c1 the results were Lmaj promast 3, Autophagy mod inactive, PTEN del growth 13, INS promoter inh -20 and bCat KO growth 7.
For CCOC(=O)c1nnc(-c2ccc(C)cc2)nc1Sc1ccc(Cl)cc1 the results were Insulin prom up 0.67, Lmaj promast 54*, Autophagy mod inactive, PTEN del growth 27 and bCat KO growth 36.
O=C1CCCN1CCC1CCCCN1Cc1nc(COc2ccccc2)no1 (stereo unspecified) was read as Insulin prom up 1.2, Lmaj promast -8 and Autophagy mod inactive.
`CCC(NC(=O)NC1=NCCS1)(C(F)(F)F)C(F)(F)F` gave Insulin prom up -0.58, Lmaj promast -6, Autophagy mod inactive, PTEN del growth 103 and bCat KO growth 95.
Screening CC(C)(C)c1ccc(Oc2ccc(N)cn2)cc1 returned Insulin prom up 1.1.
